Laboratory results: ChEMBL document CHEMBL1961873, “Compounds: GSK PKIS; Assays: Nanosyn kinase panel” (2012)
Several values for one entry are separate records, joined by “and”; a condition that tells them apart may be missing. Equal values may be shown once.

Key:
[1] = target: Tyrosine-protein kinase SYK (Homo sapiens) (UniProt P43405); details: at 1 µM
[2] = target: T1, Tyrosine-protein kinase Tec (Homo sapiens) (UniProt P42680); details: at 0.1 µM
T1 sequence (whole entry): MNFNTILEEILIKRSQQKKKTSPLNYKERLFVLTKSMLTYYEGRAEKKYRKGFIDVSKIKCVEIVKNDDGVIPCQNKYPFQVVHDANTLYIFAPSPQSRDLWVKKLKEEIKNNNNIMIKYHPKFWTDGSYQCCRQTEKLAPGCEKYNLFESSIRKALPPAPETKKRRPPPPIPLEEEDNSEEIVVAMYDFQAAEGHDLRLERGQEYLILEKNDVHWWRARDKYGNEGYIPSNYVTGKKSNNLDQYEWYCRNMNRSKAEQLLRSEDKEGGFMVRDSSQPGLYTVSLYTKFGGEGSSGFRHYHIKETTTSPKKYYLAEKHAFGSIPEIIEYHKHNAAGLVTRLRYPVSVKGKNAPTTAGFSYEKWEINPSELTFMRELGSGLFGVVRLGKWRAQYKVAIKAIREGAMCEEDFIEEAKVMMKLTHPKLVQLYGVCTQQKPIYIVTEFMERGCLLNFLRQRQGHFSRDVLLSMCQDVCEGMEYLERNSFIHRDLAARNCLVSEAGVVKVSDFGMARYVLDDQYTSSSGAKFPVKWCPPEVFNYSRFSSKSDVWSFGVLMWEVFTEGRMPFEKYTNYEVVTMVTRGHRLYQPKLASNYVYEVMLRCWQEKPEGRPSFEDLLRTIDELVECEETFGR

[3] = target: T1, Tyrosine-protein kinase Tec (Homo sapiens); details: at 1 µM
[4] = target: Angiopoietin-1 receptor (Homo sapiens) (UniProt Q02763); details: at 0.1 µM
Sequence of Angiopoietin-1 receptor (Homo sapiens) (Q02763 whole entry): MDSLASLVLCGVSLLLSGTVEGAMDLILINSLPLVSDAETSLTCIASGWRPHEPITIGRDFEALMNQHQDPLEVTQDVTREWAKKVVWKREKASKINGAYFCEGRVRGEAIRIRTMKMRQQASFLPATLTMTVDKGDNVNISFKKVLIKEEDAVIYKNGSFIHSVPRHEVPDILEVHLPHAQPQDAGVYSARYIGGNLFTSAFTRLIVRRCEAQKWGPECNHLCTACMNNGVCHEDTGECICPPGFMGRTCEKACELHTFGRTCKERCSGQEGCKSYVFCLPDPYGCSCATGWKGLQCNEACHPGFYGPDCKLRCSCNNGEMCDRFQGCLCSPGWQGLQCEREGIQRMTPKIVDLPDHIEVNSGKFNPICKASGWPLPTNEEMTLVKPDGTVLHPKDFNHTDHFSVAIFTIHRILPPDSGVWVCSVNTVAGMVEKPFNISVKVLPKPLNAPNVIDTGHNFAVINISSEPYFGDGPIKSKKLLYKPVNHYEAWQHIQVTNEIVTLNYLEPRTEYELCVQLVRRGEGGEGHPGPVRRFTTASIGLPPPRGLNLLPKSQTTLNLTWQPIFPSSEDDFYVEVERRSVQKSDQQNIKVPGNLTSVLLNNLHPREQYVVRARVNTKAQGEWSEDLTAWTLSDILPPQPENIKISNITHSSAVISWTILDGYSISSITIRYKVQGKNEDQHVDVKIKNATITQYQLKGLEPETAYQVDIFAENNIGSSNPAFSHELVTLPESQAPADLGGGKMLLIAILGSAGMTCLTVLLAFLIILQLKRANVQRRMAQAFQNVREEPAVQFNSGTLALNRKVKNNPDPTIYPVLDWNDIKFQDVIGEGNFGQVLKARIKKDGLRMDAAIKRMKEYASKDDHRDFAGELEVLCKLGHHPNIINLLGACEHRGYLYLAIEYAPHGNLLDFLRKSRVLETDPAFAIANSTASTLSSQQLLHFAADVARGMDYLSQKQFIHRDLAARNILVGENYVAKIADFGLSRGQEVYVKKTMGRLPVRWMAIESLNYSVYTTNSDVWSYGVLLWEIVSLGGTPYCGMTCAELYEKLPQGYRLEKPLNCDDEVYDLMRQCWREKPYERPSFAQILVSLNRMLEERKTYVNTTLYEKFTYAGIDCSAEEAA

[5] = target: Angiopoietin-1 receptor (Homo sapiens) (UniProt Q02763); details: at 1 µM
[6] = target: T2, Non-receptor tyrosine-protein kinase TNK1 (Homo sapiens) (UniProt Q13470); details: at 0.1 µM
T2 sequence (whole entry): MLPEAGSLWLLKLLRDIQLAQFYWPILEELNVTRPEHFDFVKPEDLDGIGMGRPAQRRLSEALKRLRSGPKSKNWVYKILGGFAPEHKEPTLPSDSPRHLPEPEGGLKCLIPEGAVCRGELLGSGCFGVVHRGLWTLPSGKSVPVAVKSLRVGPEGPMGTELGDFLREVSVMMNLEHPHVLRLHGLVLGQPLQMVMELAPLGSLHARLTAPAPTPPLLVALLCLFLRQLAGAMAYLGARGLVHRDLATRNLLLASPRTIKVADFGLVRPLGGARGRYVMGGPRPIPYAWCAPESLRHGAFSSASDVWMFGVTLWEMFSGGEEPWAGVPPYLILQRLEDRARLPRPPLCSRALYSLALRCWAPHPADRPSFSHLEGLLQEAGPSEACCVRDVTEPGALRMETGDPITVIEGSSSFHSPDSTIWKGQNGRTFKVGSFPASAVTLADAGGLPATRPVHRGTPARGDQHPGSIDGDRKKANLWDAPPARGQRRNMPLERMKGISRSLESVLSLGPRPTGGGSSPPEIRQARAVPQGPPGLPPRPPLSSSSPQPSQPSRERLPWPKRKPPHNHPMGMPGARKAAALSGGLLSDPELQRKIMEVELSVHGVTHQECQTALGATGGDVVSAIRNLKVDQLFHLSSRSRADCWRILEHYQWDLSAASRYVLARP

[7] = target: T2, Non-receptor tyrosine-protein kinase TNK1 (Homo sapiens); details: at 1 µM
[8] = target: Activated CDC42 kinase 1 (Homo sapiens) (UniProt Q07912); details: at 0.1 µM
Sequence of Activated CDC42 kinase 1 (Homo sapiens) (Q07912 whole entry, looked up): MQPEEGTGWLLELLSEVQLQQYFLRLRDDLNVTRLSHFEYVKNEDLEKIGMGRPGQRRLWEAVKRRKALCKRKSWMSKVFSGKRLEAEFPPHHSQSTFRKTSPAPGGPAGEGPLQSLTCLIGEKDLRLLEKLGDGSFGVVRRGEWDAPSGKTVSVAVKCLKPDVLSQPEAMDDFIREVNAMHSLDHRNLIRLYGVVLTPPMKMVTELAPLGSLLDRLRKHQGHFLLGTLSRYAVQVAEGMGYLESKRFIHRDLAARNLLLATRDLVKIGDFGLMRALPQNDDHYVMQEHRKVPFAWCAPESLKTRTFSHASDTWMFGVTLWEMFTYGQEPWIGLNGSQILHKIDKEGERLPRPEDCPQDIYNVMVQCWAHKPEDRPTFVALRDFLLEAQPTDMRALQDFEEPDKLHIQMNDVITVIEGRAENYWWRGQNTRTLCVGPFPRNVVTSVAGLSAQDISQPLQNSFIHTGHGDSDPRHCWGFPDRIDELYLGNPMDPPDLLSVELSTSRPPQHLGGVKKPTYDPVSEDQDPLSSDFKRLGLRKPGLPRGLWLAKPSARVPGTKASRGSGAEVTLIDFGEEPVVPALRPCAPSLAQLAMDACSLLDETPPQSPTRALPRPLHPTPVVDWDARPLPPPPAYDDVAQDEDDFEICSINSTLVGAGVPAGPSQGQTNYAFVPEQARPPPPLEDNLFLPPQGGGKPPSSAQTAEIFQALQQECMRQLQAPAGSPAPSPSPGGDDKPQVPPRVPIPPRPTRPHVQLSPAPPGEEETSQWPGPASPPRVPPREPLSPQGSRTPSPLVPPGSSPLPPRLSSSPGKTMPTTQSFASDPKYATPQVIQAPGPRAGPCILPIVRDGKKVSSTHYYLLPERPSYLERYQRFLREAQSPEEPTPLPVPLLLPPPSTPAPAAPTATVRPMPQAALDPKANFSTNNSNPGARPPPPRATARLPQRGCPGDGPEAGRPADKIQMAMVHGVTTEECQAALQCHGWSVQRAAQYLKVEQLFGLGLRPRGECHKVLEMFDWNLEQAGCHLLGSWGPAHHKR

[9] = target: Activated CDC42 kinase 1 (Homo sapiens) (UniProt Q07912); details: at 1 µM
[10] = target: High affinity nerve growth factor receptor (Homo sapiens) (UniProt P04629); details: at 0.1 µM
[11] = target: High affinity nerve growth factor receptor (Homo sapiens) (UniProt P04629); details: at 1 µM
[12] = target: BDNF/NT-3 growth factors receptor (Homo sapiens) (UniProt Q16620); details: at 0.1 µM
Sequence of BDNF/NT-3 growth factors receptor (Homo sapiens) (Q16620 32-822 limits assumed): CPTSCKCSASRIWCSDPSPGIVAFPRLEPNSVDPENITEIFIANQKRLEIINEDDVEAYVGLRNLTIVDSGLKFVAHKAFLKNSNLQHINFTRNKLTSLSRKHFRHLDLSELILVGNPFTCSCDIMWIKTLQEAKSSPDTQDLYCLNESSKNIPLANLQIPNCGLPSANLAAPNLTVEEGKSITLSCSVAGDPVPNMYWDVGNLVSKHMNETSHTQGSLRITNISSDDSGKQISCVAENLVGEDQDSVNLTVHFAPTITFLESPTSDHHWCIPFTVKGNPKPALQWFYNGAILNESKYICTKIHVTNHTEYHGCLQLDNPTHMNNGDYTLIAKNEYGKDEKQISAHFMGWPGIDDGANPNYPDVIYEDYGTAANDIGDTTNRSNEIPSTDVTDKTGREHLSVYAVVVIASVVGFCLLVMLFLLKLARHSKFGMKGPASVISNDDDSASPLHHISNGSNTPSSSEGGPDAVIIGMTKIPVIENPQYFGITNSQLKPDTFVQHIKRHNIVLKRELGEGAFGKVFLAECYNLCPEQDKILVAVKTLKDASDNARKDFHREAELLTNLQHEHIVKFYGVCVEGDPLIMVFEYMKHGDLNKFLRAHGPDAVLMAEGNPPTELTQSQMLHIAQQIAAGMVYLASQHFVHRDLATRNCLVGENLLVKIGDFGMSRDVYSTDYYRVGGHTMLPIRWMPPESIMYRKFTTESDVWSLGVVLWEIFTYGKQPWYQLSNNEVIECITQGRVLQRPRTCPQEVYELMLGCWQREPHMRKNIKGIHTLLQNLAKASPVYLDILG

[13] = target: BDNF/NT-3 growth factors receptor (Homo sapiens) (UniProt Q16620); details: at 1 µM
[14] = target: NT-3 growth factor receptor (Homo sapiens) (UniProt Q16288); details: at 0.1 µM
Sequence of NT-3 growth factor receptor (Homo sapiens) (Q16288 32-839 limits assumed): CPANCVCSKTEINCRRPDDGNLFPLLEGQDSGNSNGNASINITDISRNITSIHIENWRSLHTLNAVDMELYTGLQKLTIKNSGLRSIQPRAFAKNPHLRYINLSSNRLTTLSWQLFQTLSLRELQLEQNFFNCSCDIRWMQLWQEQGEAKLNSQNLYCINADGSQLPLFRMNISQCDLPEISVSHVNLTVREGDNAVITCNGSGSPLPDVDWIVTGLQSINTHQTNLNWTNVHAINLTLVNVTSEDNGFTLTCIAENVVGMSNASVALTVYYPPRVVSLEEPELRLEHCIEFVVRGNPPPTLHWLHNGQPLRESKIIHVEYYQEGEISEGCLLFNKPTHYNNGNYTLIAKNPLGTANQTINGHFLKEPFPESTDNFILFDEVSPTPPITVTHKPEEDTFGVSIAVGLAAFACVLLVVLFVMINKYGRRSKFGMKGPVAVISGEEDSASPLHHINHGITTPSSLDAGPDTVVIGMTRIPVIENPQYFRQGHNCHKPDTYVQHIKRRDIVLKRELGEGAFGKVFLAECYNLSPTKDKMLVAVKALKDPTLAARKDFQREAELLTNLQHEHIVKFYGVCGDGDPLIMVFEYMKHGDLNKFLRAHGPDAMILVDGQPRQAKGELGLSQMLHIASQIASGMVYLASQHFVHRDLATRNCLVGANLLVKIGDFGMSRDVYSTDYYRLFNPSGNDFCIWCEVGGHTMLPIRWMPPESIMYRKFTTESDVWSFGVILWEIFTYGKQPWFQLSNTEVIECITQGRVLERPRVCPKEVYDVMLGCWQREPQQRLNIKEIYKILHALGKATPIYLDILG

[15] = target: NT-3 growth factor receptor (Homo sapiens) (UniProt Q16288); details: at 1 µM
[16] = target: T3, Tyrosine-protein kinase TXK (Homo sapiens) (UniProt P42681); details: at 0.1 µM
T3 sequence (whole entry): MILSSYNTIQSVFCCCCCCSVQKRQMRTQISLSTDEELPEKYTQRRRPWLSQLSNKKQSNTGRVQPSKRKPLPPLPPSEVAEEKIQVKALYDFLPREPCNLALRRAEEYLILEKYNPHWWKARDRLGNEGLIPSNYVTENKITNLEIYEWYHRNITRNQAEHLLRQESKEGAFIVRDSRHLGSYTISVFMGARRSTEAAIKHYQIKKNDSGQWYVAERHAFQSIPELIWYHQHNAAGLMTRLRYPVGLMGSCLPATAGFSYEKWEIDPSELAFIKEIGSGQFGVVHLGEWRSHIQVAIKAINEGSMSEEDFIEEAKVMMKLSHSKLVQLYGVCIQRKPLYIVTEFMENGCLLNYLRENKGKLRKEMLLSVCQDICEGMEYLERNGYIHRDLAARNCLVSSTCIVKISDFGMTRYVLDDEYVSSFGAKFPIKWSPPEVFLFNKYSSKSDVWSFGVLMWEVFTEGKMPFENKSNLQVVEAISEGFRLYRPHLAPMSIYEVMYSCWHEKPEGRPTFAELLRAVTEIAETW

[17] = target: T3, Tyrosine-protein kinase TXK (Homo sapiens); details: at 1 µM
[18] = target: Non-receptor tyrosine-protein kinase TYK2 (Homo sapiens) (UniProt P29597); details: at 0.1 µM;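 further: each value is a mean of the inhibition readings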
Sequence of Non-receptor tyrosine-protein kinase TYK2 (Homo sapiens) (P29597 whole entry): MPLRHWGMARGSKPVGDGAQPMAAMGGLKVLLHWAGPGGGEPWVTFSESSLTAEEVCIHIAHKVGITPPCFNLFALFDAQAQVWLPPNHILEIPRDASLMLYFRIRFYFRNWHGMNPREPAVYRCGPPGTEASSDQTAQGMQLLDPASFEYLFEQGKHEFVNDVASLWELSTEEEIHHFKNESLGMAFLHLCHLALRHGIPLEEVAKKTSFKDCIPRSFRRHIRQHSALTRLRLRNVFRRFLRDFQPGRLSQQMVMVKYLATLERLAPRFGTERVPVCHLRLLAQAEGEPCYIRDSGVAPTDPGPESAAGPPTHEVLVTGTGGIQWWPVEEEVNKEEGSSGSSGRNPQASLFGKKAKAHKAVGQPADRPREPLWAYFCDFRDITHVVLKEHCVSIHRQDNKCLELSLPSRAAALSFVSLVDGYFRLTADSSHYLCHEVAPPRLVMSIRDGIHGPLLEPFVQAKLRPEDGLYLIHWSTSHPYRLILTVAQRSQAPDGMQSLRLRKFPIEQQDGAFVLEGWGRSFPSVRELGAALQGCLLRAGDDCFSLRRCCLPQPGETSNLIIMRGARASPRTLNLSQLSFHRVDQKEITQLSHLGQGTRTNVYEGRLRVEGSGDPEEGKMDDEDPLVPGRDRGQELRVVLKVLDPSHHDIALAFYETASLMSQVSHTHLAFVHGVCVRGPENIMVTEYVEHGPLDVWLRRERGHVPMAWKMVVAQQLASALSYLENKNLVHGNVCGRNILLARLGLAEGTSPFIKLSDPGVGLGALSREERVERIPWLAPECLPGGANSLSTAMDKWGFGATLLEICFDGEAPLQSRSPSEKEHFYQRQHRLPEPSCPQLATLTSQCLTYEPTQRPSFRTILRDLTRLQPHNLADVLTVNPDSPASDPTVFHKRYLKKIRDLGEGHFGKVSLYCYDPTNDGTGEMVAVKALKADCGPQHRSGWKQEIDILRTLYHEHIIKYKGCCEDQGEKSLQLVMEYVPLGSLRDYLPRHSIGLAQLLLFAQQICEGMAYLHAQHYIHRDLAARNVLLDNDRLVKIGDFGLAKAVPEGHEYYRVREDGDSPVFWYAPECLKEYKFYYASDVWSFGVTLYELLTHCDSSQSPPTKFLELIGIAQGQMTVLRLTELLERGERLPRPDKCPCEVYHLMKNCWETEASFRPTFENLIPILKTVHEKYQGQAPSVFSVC

[19] = target: T4, Dual specificity protein kinase TTK (Homo sapiens) (UniProt P33981); details: at 1 µM;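 further: reported figures are mean TTK inhibition at 1 µM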
T4 sequence (whole entry): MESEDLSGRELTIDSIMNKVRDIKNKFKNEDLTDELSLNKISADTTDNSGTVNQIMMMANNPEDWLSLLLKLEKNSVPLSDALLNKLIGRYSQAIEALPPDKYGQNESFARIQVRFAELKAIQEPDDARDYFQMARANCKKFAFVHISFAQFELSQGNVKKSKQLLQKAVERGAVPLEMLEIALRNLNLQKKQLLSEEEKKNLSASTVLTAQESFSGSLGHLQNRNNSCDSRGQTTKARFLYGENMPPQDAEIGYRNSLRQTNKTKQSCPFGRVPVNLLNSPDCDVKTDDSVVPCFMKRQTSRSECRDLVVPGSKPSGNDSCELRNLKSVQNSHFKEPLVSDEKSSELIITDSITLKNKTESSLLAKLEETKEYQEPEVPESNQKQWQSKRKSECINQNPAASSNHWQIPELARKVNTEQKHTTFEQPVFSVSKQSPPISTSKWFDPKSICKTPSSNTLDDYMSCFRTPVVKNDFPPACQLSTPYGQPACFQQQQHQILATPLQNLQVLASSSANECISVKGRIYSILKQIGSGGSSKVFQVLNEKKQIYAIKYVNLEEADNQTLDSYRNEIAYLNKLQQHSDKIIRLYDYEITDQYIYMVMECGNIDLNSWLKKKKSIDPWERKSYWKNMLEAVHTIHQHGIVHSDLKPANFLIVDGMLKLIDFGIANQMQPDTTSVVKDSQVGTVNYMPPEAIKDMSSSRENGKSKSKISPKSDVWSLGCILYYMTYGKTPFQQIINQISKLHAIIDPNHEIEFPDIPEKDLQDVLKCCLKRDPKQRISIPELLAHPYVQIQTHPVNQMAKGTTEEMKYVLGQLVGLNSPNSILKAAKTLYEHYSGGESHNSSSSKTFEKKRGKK

[20] = target: T5, Aurora kinase A (Homo sapiens) (UniProt O14965); details: at 0.1 µM;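 further: each reported value is a mean percent inhibition of Aurora-A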
T5 sequence (whole entry): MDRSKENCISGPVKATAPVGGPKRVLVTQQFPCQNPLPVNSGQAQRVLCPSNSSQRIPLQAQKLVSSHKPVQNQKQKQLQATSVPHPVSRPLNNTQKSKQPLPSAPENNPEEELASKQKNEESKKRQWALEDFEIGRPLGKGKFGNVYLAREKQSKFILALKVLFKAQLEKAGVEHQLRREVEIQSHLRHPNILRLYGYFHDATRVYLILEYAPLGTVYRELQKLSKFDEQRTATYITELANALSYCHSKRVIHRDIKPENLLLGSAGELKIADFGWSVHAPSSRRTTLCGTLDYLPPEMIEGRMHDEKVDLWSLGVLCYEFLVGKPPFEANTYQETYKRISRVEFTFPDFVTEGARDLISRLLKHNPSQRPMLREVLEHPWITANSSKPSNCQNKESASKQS

Row | Compound | inhibition [1] | inhibition [2] | inhibition [3] | inhibition [4] | inhibition [5] | inhibition [6] | inhibition [7] | inhibition [8] | inhibition [9] | inhibition [10] | inhibition [11] | inhibition [12] | inhibition [13] | inhibition [14] | inhibition [15] | inhibition [16] | inhibition [17] | inhibition [18] | inhibition [19] | inhibition [20]
1 | COc1ccc(-c2nn3ncccc3c2-c2ccnc(Nc3ccc(F)c(F)c3)n2)cc1 | -2.02% | 6.05% | 7.67% | 3.17% | 7.31% | 4.48% | 9.68% | 1.57% | 4.87% | 1.54% | 3.36% | 2.76% | 8.32% | 2.73% | 4.85% | 2.4% | 5% | -2.09% | -0.7% | 2.87%
2 | CC1=C(C(=O)Nc2ccc3[nH]ncc3c2)C(c2ccc(F)cc2)N=C(c2ccc(C(F)(F)F)nc2)N1 (stereo not given) | 0.81% | 3.03% | 7.4% | 2.65% | 2.49% | 1.86% | 7.12% | 1.17% | 1.16% | 4.01% | 4.07% | 1.02% | 1.46% | 2.88% | 3.8% | 3.02% | 4.16% | -0.65% | -4.56% | 4.97%
3 | NS(=O)(=O)c1ccc(N/N=C2\C(=O)Nc3cccc(CCc4ccncc4)c32)cc1 | -2.6% | -0.23% | 4.92% | 0.8% | 3.33% | 12.8% | 14.7% | 0.97% | 1.34% | 6.26% | 19.1% | 17% | 45.4% | 17.3% | 41.9% | 2.92% | 8.22% | -0.26% | 38.7% | 28.1%
4 | O=C(O[C@H]1CN[C@H](C#Cc2cc3ncnc(Nc4ccc5c(cnn5Cc5ccccc5)c4)c3s2)C1)N1CCOCC1 | 0.67% | 2.33% | 2.89% | 0.41% | 5.18% | 0.45% | 9.52% | -0.92% | -1.03% | -1.24% | 2.5% | -1.64% | -0.38% | -0.59% | 1.3% | 0.8% | 2.69% | 1.26% | 6.25% | 1.41%
5 | Cc1cc(O)cc(C)c1/C=C/c1cncc(C(N)=O)c1 | 0.5% | 5.81% | 32.2% | 2.45% | 5.29% | 4.23% | 14.4% | 1.58% | 6.06% | 4.13% | 1.48% | 1.71% | 0.87% | 1.25% | 0.56% | 5.98% | 27.9% | -2.57% | 2.18% | 2.32%
6 | CN1CCC(C(=O)Nc2n[nH]c3nc(-c4ccc(O)cc4)c(Br)cc23)CC1 | -0.04% and 0.42% | -1.21% and 2.96% | 1.24% and 2.96% | 3.01% and 5.98% | 7.84% and 7.69% | 3.57% and 0.52% | 6.51% and 6.06% | 0.92% and 0.24% | 1.76% and 1.56% | 1.13% and 2.68% | 1.2% and 2.04% | 2.51% and 1.42% | 3.32% and 2.74% | 3.04% and 2.59% | 4.91% and 0.79% | -0.5% and 4.86% | -0.68% and 3.3% | -2.31% and 0.31% | 19% and 6.37% | -1.93% and 2.95%
7 | CNC(=O)c1cncc(/C=C/c2ccccc2C)c1 | -0.24% | 6.1% | 16.4% | 1.59% | -0.24% | 3.86% | 20.7% | 1.54% | 8.09% | 3.97% | 1.73% | 2.61% | 4.3% | 3.82% | 5.34% | 6.85% | 24.5% | -2.79% | 11.7% | 1.35%
